Screening results (PubChem BioAssay)
GPT2 inhibitor: inhibitors of human GPT2 alanine aminotransferase | Q8TD30 | Recombinant GPT2, coupled pyruvate oxidase/HRP Amplex Red fluorescence | Potency, µM (titrated, usually from 57.7 µM), for inactives: at the top dose activity change, negative = inhibition, actives largely listed as inhibitors | 100,000 compounds, 0.25% hits; also: nearly all actives have a fitted effect of over 60% in size
Target sequence (Q8TD30 whole entry, looked up): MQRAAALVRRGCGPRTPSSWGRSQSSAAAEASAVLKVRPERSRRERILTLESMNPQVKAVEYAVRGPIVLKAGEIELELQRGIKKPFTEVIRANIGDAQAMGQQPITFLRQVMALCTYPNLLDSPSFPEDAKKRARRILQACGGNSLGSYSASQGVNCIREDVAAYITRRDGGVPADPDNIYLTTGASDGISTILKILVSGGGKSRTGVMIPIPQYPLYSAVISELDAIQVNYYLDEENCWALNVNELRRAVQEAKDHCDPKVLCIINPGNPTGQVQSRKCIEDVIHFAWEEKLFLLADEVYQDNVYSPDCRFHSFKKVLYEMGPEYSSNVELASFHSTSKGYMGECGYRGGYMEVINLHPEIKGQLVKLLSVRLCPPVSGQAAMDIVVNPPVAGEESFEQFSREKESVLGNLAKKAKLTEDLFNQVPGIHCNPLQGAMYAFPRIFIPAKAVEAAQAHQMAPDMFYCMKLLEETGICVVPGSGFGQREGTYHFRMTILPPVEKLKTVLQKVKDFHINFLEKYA
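Fluorescence read-out: pyruvate from GPT2 turnover coupled to pyruvate oxidase, HRP and Amplex Red (0.2mM ThPP, 0.2U/mL PO and HRP, 50uM Amplex final). Substrates 250uM a-KG, 2mM L-alanine; enzyme 10ng/uL; 30 min RT.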
NPR1 antag: antagonists of human natriuretic peptide receptor Npr1; P16066; HEK293 hNpr1 GloSensor cGMP, ANP-stimulated luminescence; Potency, µM (series often up to 46.3 µM), for inactives: at the highest dose activity change, negative = inhibition, actives largely listed as inhibitors; 76,000 compounds, 1.6% hits; AID 1347048; calls by dose curve; also: nearly all actives have a fitted effect of over 60% in size
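HEK293 cells stably expressing human Npr1 and cGMP GloSensor pGS-40F, loaded 2 h with 2% GloSensor reagent, given compound 30 min at room temperature. Luminescence read before and 20 min after 0.1 nM hNppA.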
NIH3T3 tox: NIH 3T3 cell cytotoxicity; Potency, µM (series often up to 96.7 µM), inactives show at the top dose activity change, negative = cytotoxicity, usual class: inhibitors; AID 1345082; 94,000 compounds, 4.3% hits; NIH 3T3 viability, CellTiter-Glo ATP luminescence, 48-72 h; also: nearly all actives have a fitted effect of over 55% in size
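First NIH 3T3 cells are plated at 400 cells/well; next compound is pinned in; then plates incubate 48 or 72 hr at 37 °C; finally CellTiter-Glo is added and luminescence read after 10 min.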
FLuc inh: blocks purified firefly luciferase enzyme activity | 76,000 compounds, 2.5% hits | Potency, µM (doses to about 115 µM), usual class: inhibitors | P08659 | purified P. pyralis luciferase, luminescence, biochemical; also: nearly all actives have a fitted effect of over 65% in size
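Luminescence read by CCD imaging after purified firefly luciferase (10nM final) was added to substrate buffer holding 10uM D-luciferin and 10uM ATP, pH 7.5, pre-dosed with compound.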
HEK293 tox: HEK 293 cell cytotoxicity | HEK 293 viability, ATP luminescence (CellTiter-Glo), 48-72 h | Potency, µM (series often up to 115 µM), for the others: top-dose activity change, negative = cytotoxicity, most hits filed as inhibitors | 94,000 compounds, 6.6% hits | AID 1345083; also: nearly all actives have a fitted effect of over 60% in size
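Viability of HEK 293 cells, plated at 250 cells/well, was judged by cellular ATP after compound treatment for 48 or 72 hr. Luminescence was imaged 10 min after CellTiter-Glo addition at room temperature.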
* = called active by the depositor; i = inactive; ? = inconclusive; . = no result shown; [ ] = dose if it differs, or a comment. Rows were chosen to be rich in hits. Some 10% of all compounds tested hit in one or more screens of this group. Unless noted, calls follow the shape of the dose curve; as a rule, active = well fitted curve in the direction sought with a large enough effect; inconclusive = small, poorly fitted or top-dose-only effect, or another doubt; inactive = no such curve, though single readings can be large; an effect the other way counts as inactive or inconclusive. % is scaled to controls: 0 for no effect and ±100 for the full control effect; potency is read from the fitted curve at half-maximal effect.

SMILES	GPT2 inhibitor	NPR1 antag	NIH3T3 tox	FLuc inh	HEK293 tox
Cc1nc(N2CCC(NC(=O)c3ccc(C)s3)CC2)cc(C(F)(F)F)n1	i	?	-16.6%	i	-26.1%
COc1ccccc1C(=O)Nc1ccc2ncnc(N3CCCCC3)c2c1	-0.7%	?	?	i	39.8µM*
COc1ccc(C(=O)N2CCCN(c3nccc(Nc4ccc(C)cc4)n3)C2)cc1	i	.	?	.	11.2µM*
COc1cc(Cl)ccc1C(=O)NC1CCN(c2cc(-c3ccc(F)cc3)[nH]n2)CC1	-4.0%	-4.0%	35.5µM*	i	?
COc1cccc(C(=O)NC2CCN(c3nccc(Nc4ccccc4OC)n3)CC2)c1	1.8%	.	?	.	39.8µM*
Cc1ccc2c(n1)N(C)[C@H](CO)CCN(Cc1cnc3ccccc3c1)C2	3.9%[88.5 µM]	2.5%[70.6 µM]	-16.9%[174 µM]	i	i
CSCCNC(=O)C1CCCN(c2nccc(Nc3ccc(C)cc3)n2)C1 (stereo not given)	-0.4%	.	?	.	?
COc1ccc(-c2cc(N3CCC(NC(=O)CCc4ccccc4)CC3)n[nH]2)cc1	?	0.0%	?	i	?
O=C(Nc1ccc2c(c1)OCCO2)N1CCC(CCc2nc(C3CCOCC3)no2)CC1	i	.	?	.	?
O=C(NCCc1ccc(F)cc1)C1CCCN(c2nccc(Nc3ccccc3F)n2)C1 (stereo not given)	i	.	28.2µM*	.	?
COC(=O)C1=C(C)N=C2SC=C(CC(=O)N(C)Cc3ccco3)N2C1c1cccc(Cl)c1 (stereo not given)	-46.9%	?	?	i	25.1µM*
COc1cccc(-c2ccc(CN3CCCC(N[S+](=O)([O-])c4ccccc4)C3)cc2)c1 (stereo not given)	-9.5%	.	39.8µM*	.	22.4µM*
COc1ccc2nc(NC(=O)Cn3nc4c(cc3=O)CCCC4)sc2c1	1.6%	-2.2%	-2.0%	?	-22.6%
O=C(NC1CC1)c1nc(-c2cccc(C(F)(F)F)c2)c2cnccn12	i	-5.0%	-24.2%	i	79.4µM*
COCCNc1ncc(-c2ccc(SC)cc2)c2c1OCC2	2.4%[88.5 µM]	3.0%[70.6 µM]	?	?	?
CN1CCN(c2ccc(-c3noc([C@@H]4CCCN4C4CCCCC4)n3)cn2)CC1	i	1.8%[70.6 µM]	79.4µM*	i	79.4µM*
CC(C)c1nc2c(c(-c3ccc(Cl)cc3)n1)CN([S+](=O)([O-])c1ccccc1)CC2	i	13.7%	-25.9%	i	-25.6%
O=C(C1CCOCC1)N1CC(Oc2ccc(-c3nc(-c4ccccc4)no3)cc2)C1	i	?	-15.2%	?	?
CC(C)NC(=O)N[C@H]1C[C@H]2C(=O)NC[C@@H](CCC(=O)N3CCCC3)N2C1	?	-0.4%[70.6 µM]	-5.3%[174 µM]	i	-16.6%[172 µM]
Cc1ccc(OCc2nc(C3CCCCN3C(=O)CCCc3nc(-c4ccc(C)cc4)no3)no2)cc1 (stereo not given)	-6.4%	.	?	.	?
CC1=C[C@@H](CNCCN(C)C)[C@H](C(C)C)C[C@H]1Cc1nnc(C(C)(C)C)o1	-6.5%[88.5 µM]	0.9%[70.6 µM]	70.8µM*	i	?
CN(C)[S+](=O)([O-])c1ccc2c(c1)OCCN(Cc1cccc(F)c1F)C2	i	-1.9%[70.6 µM]	?	i	?
O=C1CS(=O)(=O)C2(CCNCC2)N1	-8.0%	-0.5%	i	i	3.0%
COc1ccc2[nH]cc(CCNC(=O)C3Cn4cccc4C(=O)N3Cc3cccnc3)c2c1 (stereo not given)	i	-1.3%	?	i	89.1µM*
O=C(c1cc(-c2ccncc2)n[nH]1)N1CCC2(CC1)Nc1ccccc1NC2=O	?	-3.3%	?	i	-23.6%
SMILES	GPT2 inhibitor	NPR1 antag	NIH3T3 tox	FLuc inh	HEK293 tox
CN(C)c1ccc(CN2CCNc3cnc(-c4ccccc4)cc3C2)cc1	i	-15.0%[70.6 µM]	?	i	100µM*
COc1ccc(OC)c(NC(=O)CC2CCCN(c3cn[nH]c(=O)c3)C2)c1 (stereo not given)	i	0.0%	-3.1%	i	-3.3%
COc1ccc(NC(=O)N[C@H]2CO[C@H]3[C@@H]2OC[C@H]3OC(=O)Nc2ccc(OC)cc2)cc1	2.8%	-2.2%	i	?	-9.3%
Cc1ccc(Nc2ccnc(N3CCC(NC(=O)c4ccccc4C)CC3)n2)cc1	3.4%	.	25.1µM*	.	35.5µM*
Cc1nc(C2CC23CCN(S(=O)(=O)c2cn(C)cn2)CC3)no1 (stereo not given)	-0.4%	.	0.5%	.	i
COc1ccc(NC(=O)c2cc3sc(C)c(CN4CCCCC4)c3[nH]2)cc1OC	?	-4.5%	39.8µM*	i	?
COc1ccc(NC(=O)CN2C(=O)NC3(CCCCC3)C2=O)c(OC)c1	i	2.0%	-14.5%	i	-3.0%
Cc1noc2c(NCCc3ccccn3)cc(-c3ccccn3)nc12	-9.1%[88.5 µM]	1.0%[70.6 µM]	?	i	56.2µM*
Cc1ccc(OC2(C(=O)NCC3COc4ccccc4O3)CCNCC2)cc1 (stereo not given)	i	3.7%	31.6µM*	i	35.5µM*
Cc1cc(N2CCC(NCc3noc(C)n3)CC2)nc(-c2ccccc2O)n1	1.3%	-1.5%	?	i	?
Cc1ccc(C(=O)CCc2nc(C3CC(=O)N(C4CCCCC4)C3)no2)cc1 (stereo not given)	i	-18.0%	?	i	39.8µM*
COc1ccc(NC(=O)N2CC3CC(C2)[C@H]2CCCC(=O)N2C3)cc1 (stereo not given in full)	i	5.2%	i	i	0.1%
COc1cccc(CCC(=O)N2CCC(Cc3nc(-c4cnccn4)no3)CC2)c1	3.2%	2.4%	-21.6%	i	-5.1%
COc1ccc(Nc2cnc3ccc(-c4ccccc4)nn23)cc1OC	?	-12.5%[70.6 µM]	?	i	63.1µM*
O=C(NCc1ccccc1)C1(Oc2ccc(Cl)cc2)CCNCC1	2.9%	-12.9%	?	i	?
COc1ccc(NC(=O)CN2C(=O)NC3(CCC(C(C)(C)C)CC3)C2=O)cc1OC (stereo not given)	i	4.7%	?	i	?
COCCNC(=O)C1(C)CCCc2cnc(Nc3ccccc3)nc21 (stereo not given)	-14.8%[88.5 µM]	-1.6%[70.6 µM]	?	i	?
